The source of these data is PubChem BioAssay (NCI).

About 83,000 compounds went through this panel and 20% of them were active in at least one assay; those are over-represented in the sample as a whole.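 Method: cells in 96-well plates; compound added at one concentration; 48 h incubation; percent growth measured; values under 10 scored active.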 Activity calls are given as the source filed them.

The assay concerns NCI-H23 lung. The assay is described as follows: NCI-60 one-dose screen, 48 h (100 = growth as untreated, 0 = no growth, -100 = all killed). To be noted: 10 µM unless noted.
As for `CCOC(=O)c1ccc(N(CCC(=O)O)C(C)=O)cc1`, the growth was 111% (inactive). The figure for `Nc1c(C(=O)Nc2cccc(Cl)c2)sc2ncc(Br)cc12` is 79.5% (inactive); for `CSC(=S)N/N=C(\C)c1ccccn1` it is 33.6% (inactive). As for `CC(=O)O[C@H]1[C@H](CC#CC#CC[C@@H]2C[C@]3(C)[C@H]4CC=C5[C@H]6[C@@H](C)[C@H](C)CC[C@]6(C(=O)NCCCCCCCCN)CC[C@@]5(C)[C@]4(C)CC[C@H]3C(C)(C)[C@H]2OC(C)=O)C[C@]2(C)[C@H]3CC=C4[C@H]5[C@@H](C)[C@H](C)CC[C@]5(C(=O)NCCCCCCCCN)CC[C@@]4(C)[C@]3(C)CC[C@H]2C1(C)C`, the growth is 99.1% (inactive). The result for `CC(C)COC(=O)NC(C)(C)C` reads 101% (inactive); that for `CCC(=O)NC(O)C(Cl)(Cl)C(C)Cl` (centres undefined), 96.3% (inactive); that for `C#CCNC(=S)N/N=C(\C)c1ccccn1`, 20.1% (inactive).

Regarding `COc1ccc(-c2nnc(SCC(=O)Nc3ccc(C(=O)/C=C/c4ccc(Cl)cc4)cc3)n2-c2ccccc2)cc1`, the growth is 91.1% (inactive).

In the case of `CC1CCN(Cc2ccc(NC(=O)c3cc4ccc5cccnc5c4[nH]3)cc2)CC1`, the growth was 25.2% (inactive). The result for `CC(C)N1CCN(c2ccncc2S(=O)(=O)N2CCN(C)CC2)CC1` reads 96.8% (inactive); that for `O=C(/C=C/c1ccccc1)n1c(-c2ccccc2)nc2ccccc21`, 101% (inactive). The figure for `COC1CC(N)C2OC(c3ccccc3)OCC2O1` (centres undefined) is 103% (inactive); for `COc1cccc(NC(=O)[C@H](C(C)C)n2c(=O)[nH]c3ccccc3c2=O)c1` it is 99.8% (inactive); for `COc1ccc(-c2cnc3ccnn3c2-c2cc(OC)c(OC)c(OC)c2)cc1` it is 42.7% (inactive).

As for `COc1cc2cc(C(=O)Nc3ccccc3)c(N)nc2cc1OC`, the growth is 77.6% (inactive). The result for `O=C(C=P(c1ccccc1)(c1ccccc1)c1ccccc1)CCl` reads -23.2% (active); that for `CCCCCCCCCCCCCCCCS(=O)(=O)Nc1cc(C(=O)NN)cc(C(=O)NN)c1`, 99.1% (inactive). The result for `COS(=O)(=O)CCN(CCOS(C)(=O)=O)S(C)(=O)=O` reads 105% (inactive). The result for `CCn1c(CN2CCN(Cc3ccccc3)CC2)nc2cc(NC(=O)c3cccs3)ccc21` reads -39% (active); that for `CC(=O)c1ccc(-n2c(-c3cc(-c4ccsc4)n[nH]3)n[nH]c2=S)cc1`, 102% (inactive); that for `CCN(CC)Cc1cc(Nc2ccnc3cc(Cl)ccc23)cc(-c2ccc(Cl)cc2)c1O`, 24% (inactive). Regarding `O=C(NCC(c1ccsc1)N1CCCCCC1)c1ccc(C(F)(F)F)cc1` (centres undefined), the growth was 93% (inactive).

As for `COc1cc(NC(C)CCCN)c2ncccc2c1Oc1ccc(Cl)cc1` (centres undefined), the growth is 87.4% (inactive). For `O=C(c1ccccc1)N(CCCCl)C(=O)N(CCCCl)C(=O)c1ccccc1`, the growth is 83.1% (inactive).

Take `COc1ccc(C2=CC(c3ccc(OC)cc3Br)N3C=CSC3=N2)cc1` (centres undefined): the growth is 96.9% (inactive). The result for `CC(=O)c1nn(-c2ccccc2)/c(=N\N=C\c2coc3ccc(F)cc3c2=O)s1` reads 96.8% (inactive). The figure for `O=C(c1ccc(C(F)(F)F)c(Cl)c1)N(Cc1ccc(Cl)cc1)c1ccc(-c2cc(C(F)(F)F)[nH]n2)c(O)c1` is 6.5% (active); for `C/C(=N\OC(=O)Nc1cccc(Cl)c1)c1ccccc1` it is 106% (inactive). The result for `C/C(=C\C(=N\N=C(N)N)c1ccc(Cl)cc1)c1ccc(Cl)cc1` reads -71.5% (active); that for `O=C(NO)c1ccc(NCc2csc3ccccc23)cc1`, 48.5% (inactive).

With `C#CC[C@@H]1C[C@]2(C)[C@H]3CC=C4[C@H]5CC(C)(C)CC[C@]5(C(=O)NCCCCN)CC[C@@]4(C)[C@]3(C)CC[C@H]2C(C)(C)[C@H]1OC(C)=O`, the growth is 78.9% (inactive). As to `Oc1ccc(Cl)cc1-c1cc(-c2ccccc2Cl)[nH]n1`, the growth was 47.8% (inactive).

For the compound `CC1C2CCC(C2)C1COCCOCCO` (centres undefined), the growth was 107% (inactive). The result for `O=C1C(Cl)=C(N/N=c2/[nH][nH]/c(=N/NC3=C(Cl)C(=O)c4ccccc4C3=O)c3ccccc23)C(=O)c2ccccc21` reads 82.5% (inactive). The figure for `COc1ccc(/C=c2\c(=O)n(-c3ccccc3)c3nn4c(n23)=NNC42CCCCC2)cc1` is 92.7% (inactive); for `CCNC(=S)N(Cc1ccccc1)Cc1ccccc1` it is 110% (inactive); for `N#CC1=C(N)Oc2nc[nH]c(=O)c2C1c1cccs1` (centres undefined) it is 110% (inactive). The figure for `CCN(C(=O)Nc1cccc2ccccc12)c1ccccc1` is 98.3% (inactive); for `COc1ccc(-c2nc(-c3cc(OC)cc(OC)c3)[nH]c2-c2ccc(OC)cc2)cc1` it is 39.1% (inactive).
